# According to PubChem BioAssay AID2284344 (EPA ToxCast):
# Inconclusive results are not listed. The source made the active and inactive calls. Rule for the calls: active = hit-call score of the fitted dose curve at least 0.9, where 1 is the maximum; inconclusive = response in the unintended direction; inactive = score below 0.9.
# Test system: frog Peroxisome Proliferator-activated Receptor-alpha (PPARa), gene 398843
# Test: ATG_frPPARa_EcoTox2: Attagene TRANS-FACTORIAL EcoTox-2 HepG2 Assay for frog Peroxisome Proliferator-activated Receptor-alpha (PPARa)
# Procedure: ATG_EcoTox2 is a cell-based, multiplexed assay created by modifying the existing Attagene TRANS-FACTORIAL system to include a panel of nuclear receptors from some or all the following species: human (Homo sapiens), african clawed frog (Xenopus laevis), rainbow trout (Oncorhynchus mykiss), japanese medaka (Oryzias latipes), and zebrafish (Danio rerio). The ECOTOX2-FACTORIAL format uses HepG2, a human liver cell line, with measurements taken at 24 hours after chemical dosing in a 24-well plate. ATG_frPPARa_EcoTox2 is one of 29 assay components calculated in the ATG_EcoTox2 assay. It is designed to make measurements of mRNA induction, a form of inducible reporter, as detected with fluorescence intensity signals by Reverse transcription polymerase chain reaction (RT-PCR) and Capillary electrophoresis technology.The assay endpoint ATG_frPPARa_EcoTox2 was analyzed in the positive analysis fitting direction relative to DMSO as the negative control and baseline of activity. Using a type of inducible reporter, measures of mRNA for gain-of-signal activity can be used to understand the reporter gene at the transcription factor-level as they relate to the gene PPARa. Furthermore, this assay endpoint can be referred to as a primary readout, because this assay has produced multiple assay endpoints where this one serves a reporter gene function. To generalize the intended target to other relatable targets, this assay endpoint is annotated to the nuclear receptor intended target family, where the subfamily is non-steroidal.
# Human liver HepG2 cells are transiently transfected with multiple reporter transcription units (MRTUs) in 6-well plates using FuGene 6 reagent (Roche; 3 ml FuGene/1 mg DNA). The MRTU constructs are regulated by a cis-regulating element (promoter). Each RTU expresses a GAL4-UAS that regulates the transcription of a nearby target reporter gene sequence. A major difference between the CIS and TRANS system is that in CIS activities of endogenous TFs are measured, whereas the TRANS assay evaluates changes in activities of exogenous, chimeric NR-Gal4 proteins. […] At the end of 24 hour incubation, total RNA was isolated using TriZol reagent (Invitrogen). The isolated RNA is then reverse-transcribed using oligo(dT) primer and Mo-MLV reverse transcriptase (Invitrogen) with DNAse I (Ambion) treatment for 30 min. The one-tenth of the produced cDNA was amplified by PCR using Taq DNA polymerase (Invitrogen) and two reporter sequence-specific primers. The PCR products were fluorescently labeled by primer extension with 6-arboxyfluorescein (6-FAM) 5'-labeled reporter sequence-specific primer (2 min at 95 C, 20 s at 68 C and 10 min at 72 C) and these products were digested with 5U of HpaI (New England Biolabs) for 2h at 37 C. The fragments were purified using Qiaquick PCR columns (Qiagen), analyzed on an ABI 3130xL genetic analyzer (Applied Biosystems) with peak positions identified by using a set of X-rhodamine (ROX)-labeled MapMarker1000 molecular weight standards (BioVentures). The raw capillary electrophoresis data was processed using Attagraph software (Attagene).
SMILES,AC50,outcome
Cc1cccc(Nc2cc(Cl)nc(SCC(=O)O)n2)c1C,11.9 µM (active),
C=C(c1ccc(C(=O)O)cc1)c1cc2c(cc1C)C(C)(C)CCC2(C)C,,inactive
Cc1c(C)c2c(c(C)c1O)CCC(C)(COc1ccc(CC3SC(=O)NC3=O)cc1)O2 (stereo not drawn),,inactive
C[C@@H]1C[C@H]2[C@@H]3CCC4=CC(=O)C=C[C@]4(C)[C@@]3(F)[C@@H](O)C[C@]2(C)[C@@]1(O)C(=O)COP(=O)(O)O,,inactive
C[C@]12C=CC(=O)C=C1CC[C@@H]1[C@@H]2C(=O)C[C@@]2(C)[C@H]1CC[C@]2(O)C(=O)CO,,inactive
CC(C)(Oc1ccc(CCNC(=O)c2ccc(Cl)cc2)cc1)C(=O)O,23.6 µM (active),
CC(c1cc2ccccc2s1)N(O)C(N)=O (stereo not drawn),,inactive
CC(C)(Oc1ccc(Cl)cc1)C(=O)O,,inactive
CC(C)OC(=O)C(C)(C)Oc1ccc(C(=O)c2ccc(Cl)cc2)cc1,,inactive
Cc1nc(-c2ccc(C(F)(F)F)cc2)sc1C(=O)NCc1ccc(OC(C)(C)C(=O)O)cc1,0.0823 µM (active),
CC(C)(Oc1ccc(C2CC2(Cl)Cl)cc1)C(=O)O (stereo not drawn),113 µM (active),
Cc1ccc(C)c(OCCCC(C)(C)C(=O)O)c1,50 µM (active),
CN(CCOc1ccc(CC2SC(=O)NC2=O)cc1)c1ccccn1 (stereo not drawn),8.4 µM (active),
